Source: PubChem BioAssay
DT40 TDP1 no CPT = qHTS for Inhibitors of human tyrosyl-DNA phosphodiesterase 1 (TDP1): qHTS in cells in absence of CPT; AID 686978, 2013; Potency, µM (series often up to 46.2 µM), inactives show top-dose activity change, negative = growth inhibition, actives largely listed as inhibitors; actives 15% (n = 420,000); DT40 Tdp1-/- hTDP1 cells, no CPT, ATP luminescence, 48 h; also: potency is read from the fitted curve at half-maximal effect; % is scaled to controls: 0 for no effect and ±100 for the full control effect; nearly all actives have a fitted effect of over 55% in size
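A cellular qHTS used chicken DT40 cells lacking endogenous Tdp1 but carrying stably transfected human TDP1. Compounds were applied without camptothecin, and cell growth kinetics were judged by ATP-dependent luminescence after ≥48 hr.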
DT40 TDP1 CPT = growth inhibition of DT40 Tdp1-/-;hTDP1 cells with camptothecin (screen for TDP1 inhibitors); chicken DT40 Tdp1-/-;hTDP1 cells + 20 nM CPT, ATP luminescence, 48 h; AID 686979; actives 12% (n = 420,000); Potency, µM (series often up to 46.2 µM), inactives show at the highest dose activity change, negative = growth inhibition, actives largely listed as inhibitors; also: potency is read from the fitted curve at half-maximal effect; % is scaled to controls: 0 for no effect and ±100 for the full control effect; nearly all actives have a fitted effect of over 55% in size
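Chicken DT40 Tdp1-/- cells stably complemented with human TDP1 were seeded at 400 cells/well in medium containing 20 nM camptothecin, exposed to pin-transferred compounds, and grown at 37 °C for at least 48 hr. Viability was read as ATP luminescence.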
HepG2 tox = HepG2 cytotoxicity, counter-screen for TGF-b inhibitors. HepG2 CAGA-GFP viability, ATP luminescence, 18 h. Potency, µM (highest dose often 46.1 µM), for the others: at the top dose activity change, negative = cytotoxicity, most hits filed as cytotoxic. actives 0.76% (n = 410,000). AID 588856; also: potency is read from the fitted curve at half-maximal effect
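CellTiter-Glo luminescence gave cytotoxicity after 18 hours at 37 degrees C. The cells were HepG2 CAGA-GFP in 1% FBS DMEM, stimulated with 500 pg/mL TGF-beta after compound addition. %Activity was normalised to no-cell wells (complete cell-killing) and DMSO (no toxicity), and curves were fitted and classified.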
IL1B secr inh = inhibitors of inflammasome signaling (IL-1 beta secretion); THP-1 LPS/ATP IL-1B secretion, AlphaLISA, 16 h; active compounds read low; activity change, % at 57.5 µM; actives 4.7% (n = 360,000); AID 743279; in the data active = activity change below about -50%; inconclusive = mostly about -30% to -49%; also: % is scaled to controls: 0 for no effect and ±100 for the full control effect
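THP-1 cells pretreated 1 hr with compounds (up to 57.5 uM final), then stimulated with LPS (250 ng/mL final) plus ATP (1.25 mM final); secreted IL-1B measured by AlphaLISA after 16 hr, decreased signal indicating inhibition.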
TDP1 inh = blocks human tyrosyl-DNA phosphodiesterase 1; actives 0.28% (n = 350,000); Potency, µM (titrated, usually from 130 µM), for the others: top-dose activity change, negative = inhibition, actives largely listed as inhibitors; recombinant TDP1, AlphaScreen DNA substrate cleavage; AID 485290; Q9NUW8; also: potency is read from the fitted curve at half-maximal effect; % is scaled to controls: 0 for no effect and ±100 for the full control effect; nearly all actives have a fitted effect of over 40% in size
Target sequence (Q9NUW8 whole entry, looked up): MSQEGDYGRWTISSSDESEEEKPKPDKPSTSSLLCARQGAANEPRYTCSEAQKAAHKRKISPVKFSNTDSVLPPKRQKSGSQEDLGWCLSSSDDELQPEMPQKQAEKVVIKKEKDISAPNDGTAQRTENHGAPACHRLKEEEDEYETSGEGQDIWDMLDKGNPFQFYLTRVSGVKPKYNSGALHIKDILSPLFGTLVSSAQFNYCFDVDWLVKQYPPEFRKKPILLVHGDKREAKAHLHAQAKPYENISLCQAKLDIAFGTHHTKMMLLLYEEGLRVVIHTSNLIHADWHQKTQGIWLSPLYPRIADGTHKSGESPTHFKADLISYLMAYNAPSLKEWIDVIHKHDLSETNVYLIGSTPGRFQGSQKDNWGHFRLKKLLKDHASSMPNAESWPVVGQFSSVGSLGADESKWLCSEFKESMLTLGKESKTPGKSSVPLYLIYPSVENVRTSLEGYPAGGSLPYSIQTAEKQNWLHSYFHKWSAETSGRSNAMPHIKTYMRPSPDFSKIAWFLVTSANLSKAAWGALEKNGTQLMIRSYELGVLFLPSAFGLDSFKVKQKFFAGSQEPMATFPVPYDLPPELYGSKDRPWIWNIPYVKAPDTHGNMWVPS
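Steps: enzyme plus compound, 15 min RT; add biotin/phosphotyrosine-FITC oligonucleotide (15 nM final), react 5 min; add donor/acceptor beads (10 ug/ml final), 10 min; read AlphaScreen. Tdp1 at 1 nM final.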
TGFb SMAD3 inh = inhibitors of TGF-b signaling; actives 1.2% (n = 410,000); Potency, µM (doses to about 46.1 µM), for inactives: top-dose activity, negative = inhibition, actives largely listed as inhibitors; HepG2 CAGA-GFP TGF-b/SMAD3 reporter, GFP fluorescence, 18 h; TGF-beta stimulated, 500 pg/mL final; also: potency is read from the fitted curve at half-maximal effect; % is scaled to controls: 0 for no effect and ±100 for the full control effect; nearly all actives have a fitted effect of over 65% in size
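Using HEPG2 CAGA-GFP reporter cells at 1000 cells/well, we pinned test compounds, stimulated with recombinant TGF-beta (500 pg/mL final) and measured total well GFP after 18 h.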
* marks the source's active call; other numbers are inactive results; ? = inconclusive; nt = no result shown; ! = repeats disagree; [ ] = remark or other dose. A selection: hits, their analogues and other compounds. The true share with any hit is near 19%. Unless noted, calls follow the shape of the dose curve; as a rule, active = well fitted curve in the direction sought with a large enough effect; inconclusive = small, poorly fitted or top-dose-only effect, or another doubt; inactive = no such curve, though single readings can be large; an effect the other way counts as inactive or inconclusive.

SMILES	DT40 TDP1 no CPT	DT40 TDP1 CPT	HepG2 tox	IL1B secr inh	TDP1 inh	TGFb SMAD3 inh
CN(C)CCCNC(=S)N(CCCO)Cc1cc2cc3c(cc2[nH]c1=O)OCO3	18%	-18%	1%	6	nt	-1%
CCOC(=O)C1(Cc2ccccc2C)CCCN(C(=O)c2ccc3nccnc3c2)C1 (stereo not drawn)	21µM*	?	-16%	-6	2%	-3%
O=C(CSc1nc2ccc(Nc3nc(N4CCOCC4)nc(N4CCOCC4)n3)cc2s1)Nc1ccccc1Cl	?	21µM*	4%	0	0%	-23%
COc1cccc(NC(=O)CN(C)CC(=O)Nc2ccc(C)c([N+](=O)[O-])c2)c1	10µM*	?	14%	-3	nt	-8%
Cc1oc(-c2cc(F)ccc2F)nc1CN1CCN(c2ncnc3ccccc23)CC1	21µM*	12µM*	-6%	-29	8%	-23%
C=Cc1ccc(Cn2c(SCC(=O)N3CCN(c4ccc(F)cc4)CC3)nc3ccccc32)cc1	?	23µM*	-56%	nt	-4%	?
CC1CCCN(S(=O)(=O)c2ccc(C(=O)Nc3nnc(C4CC4)o3)cc2)C1 (stereo not drawn)	?	18µM*	-20%	83	4%	-10%
O=C(Cn1cnc2c(oc3nc4c(cc32)CCCC4)c1=O)Nc1cccc(Cl)c1	12µM*	23µM*	-2%	8	4%	-1%
O=C1CC(c2ccccc2)Oc2cc(O)cc(O)c21 (stereo not drawn)	-26%	-20%	-10%	-4	nt	1%
CCN(CC(=O)Nc1ccc(NC(C)=O)cc1)C(=O)c1ccc(=O)n(C)n1	15%	10%	-4%	-3	0%	-27%
CCc1oc(C(=O)OC)cc1CSC(=N)N	?	?	16µM*	-87*	2%	0%
N#Cc1cc2c(OCC(O)CN3CCN(C(c4ccccc4)c4ccccc4)CC3)cccc2[nH]1 (stereo not drawn)	5.6µM*	8.9µM*	nt	nt	12%	nt
CCC(=O)NC(NC(=S)Nc1cccc2cccnc12)C(Cl)(Cl)Cl (stereo not drawn)	15µM*	18µM*	2%	5	1%	-4%
CN(Cc1ccco1)c1ccnc(-c2cccnc2)n1	36%	-2%	nt	nt	nt	nt
Cc1ccc(S(=O)(=O)N2CCCN(C)c3nc4ccccc4nc32)cc1	16µM*	?	-14%	-2	-11%	-1%
COc1cc2c(=O)c(S(=O)(=O)c3ccc(F)cc3)cn(Cc3ccccc3C)c2cc1OC	18µM*	16µM*	4%	nt	4%	?
CCc1noc(C)c1C(=O)Nc1nc(-c2ccccc2)c(C(C)=O)s1	-17%	-29%	-5%	-13	0%	?
COc1cc(C2CC(=O)Oc3ccc(O)cc32)cc(OC)c1OC (stereo not drawn)	nt	nt	nt	nt	-4%	nt
COc1ccccc1CNC(=O)CSCc1nc(-c2ccc(OC)c(OC)c2)oc1C	18µM*	?	-16%	nt	-1%	?
Oc1ccc(C[C@@H]2CNCCN2CCc2cccc3ccccc23)cc1	21µM*	15µM*	-67%	?	-5%	?
Cc1ccc2c(=O)cc(C(=O)Nc3ccc(S(=O)(=O)N(C)Cc4ccccc4)cc3)oc2c1	?	?	-2%	nt	4%	1%
Nc1nc(=O)c2ccccc2s1	-76%	?	-13%	0	nt	?
Cn1c2ccccc2c(=O)c2ccc(C#Cc3ccccn3)cc21	?	?	-14%	-17	nt	?
CN(C)CCNC(=O)c1cc2cc(Br)ccc2oc1=O	-16%	-36%	-17%	0	4%	2%
CCOC(=O)c1c(C)[nH]c(C(=O)NCC(c2ccco2)N2CCCCC2)c1C (stereo not drawn)	-4%	-9%	0%	0	1%	2%
SMILES	DT40 TDP1 no CPT	DT40 TDP1 CPT	HepG2 tox	IL1B secr inh	TDP1 inh	TGFb SMAD3 inh
COc1ccc(S(=O)(=O)N(C)C)cc1NCC(=O)Nc1cccc2ccccc12	-21%	-20%	17%	-2	nt	0%
COc1ccccc1-c1cc(NC(=O)COc2ccc(C)c(C)c2)n(-c2ccccc2)n1	?	?	-18%	nt	3%	-8%
CCOC(=O)c1cnc(SC)nc1Oc1cccc(NS(=O)(=O)c2ccc(C)cc2)c1	16µM*	?	5%	16	0%	3%
Cc1cc(-c2ccc(C)c(S(=O)(=O)NCCCN3CCN(c4ccccc4)CC3)c2)on1	23µM*	?	-33%	-7	5%	?
O=C(CNC(=O)c1ccc(F)cc1)OCc1cc(=O)n2ccsc2n1	4%	9%	1%	nt	-1%	-1%
NC(=O)c1ccc(NC(=O)COC(=O)C2(c3cccc(F)c3)CCCC2)cc1	26µM*	?	-16%	-13	1%	-16%
O=S(CC(O)(c1ccccc1)c1ccccc1)CC(O)(c1ccccc1)c1ccccc1	18µM*	18µM*	-17%	-10	nt	?
Cn1c(=O)c(-c2ccccc2)nc2cnc(N3CCOCC3)nc21	-25%	-8%	nt	nt	nt	nt
Cc1ccc(CNc2ncc(-c3ccc4c(c3)OCO4)n2C)cc1	21µM*	?	-27%	-9	-2%	-17%
Cc1ccc(O)c(NC(=O)c2cc(-c3ccc(F)cc3)on2)c1	-10%	-19%	-3%	?	3%	-2%
Cc1ccc2c(c1)N(CC(=O)Nc1c(C)cccc1C)C(=O)c1cccnc1O2	16%	-6%	1%	0	0%	16%
O=C(Nc1cccc(-c2cccc(F)c2)c1)C1CCN(CC2CCOC2)CC1 (stereo not drawn)	?	?	-41%	?	4%	29%
CCCCCCSc1cccc(-c2nc3ccccn3c2NCc2ccccc2)c1	16µM*	16µM*	-29%	-30	1%	?
CC(C)N(C(=O)[C@H]1C[C@H](CC(=O)NCCCn2ccnc2)C(=O)N2CCc3c([nH]c4ccc(Cl)cc34)[C@]12C)C(C)C	18µM*	?	-18%	?	0%[56.1 µM]	?
